Experimental findings from the supplement of paper PMC12645437, “Orthogonal IMiD-Degron Pairs Induce Selective Protein Degradation in Cells” (ACS Chemical Biology, 2025) are described below.

Over roughly 8,300 sequences, “log2 fold change of degron read counts, EGFP-low vs EGFP+ sorted cells (limma voom), compound-induced degradation” has its median near -1.1; the highest 2% begin near 3.2. The sample holds the highest values, similar sequences and a random draw of the others, so the mix is not that of the screen.

In the assay the target is T1, CRBN, Q96SW2.
T1 chain: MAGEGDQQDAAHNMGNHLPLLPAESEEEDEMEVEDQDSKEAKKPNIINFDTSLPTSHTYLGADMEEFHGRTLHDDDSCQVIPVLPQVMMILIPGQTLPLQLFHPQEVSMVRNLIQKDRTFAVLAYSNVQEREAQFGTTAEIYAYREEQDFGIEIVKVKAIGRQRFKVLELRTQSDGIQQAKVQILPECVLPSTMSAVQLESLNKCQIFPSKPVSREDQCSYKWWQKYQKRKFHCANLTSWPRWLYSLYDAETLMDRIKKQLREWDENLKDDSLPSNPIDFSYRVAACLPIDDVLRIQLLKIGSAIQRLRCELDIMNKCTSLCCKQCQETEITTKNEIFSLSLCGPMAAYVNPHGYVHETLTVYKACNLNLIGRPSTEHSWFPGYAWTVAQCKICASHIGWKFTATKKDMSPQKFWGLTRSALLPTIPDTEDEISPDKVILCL
Kind of assay: log2 fold change of degron read counts, EGFP-low vs EGFP+ sorted cells (limma voom), compound-induced degradation; higher = more compound-induced degradation of the degron-EGFP fusion; degrons are variants of IKZF1/3 zinc finger 2; compound dose not given here. As to conditions: Jurkat, 18 h.

The mark [1] stands for this setting: compound: compound 19 (5-tert-butyl-thalidomide).
Setting [2] is: compound: compound 22 (5-morpholino-thalidomide).
Where [3] appears, read: compound: compound 33 (diphenyl IMiD analogue).
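Also: pooled lentiviral library of zinc finger degron-EGFP fusions in mCherry-positive Jurkat cells, FACS-sorted after compound exposure, with degron abundance counted by next-generation sequencing.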

On to FNCNQCGRWFTQKGNLLRHIKL [46F_47N_49N_50Q_52G_53R_54W_55F_67L_, Q9UKT9], for which the “log2 fold change of degron read counts” value reads like this: under setting [1], -2.05; under setting [2], -2.2; under setting [3], -1.98; (compound: thalidomide) -1.8.

With LLCNQCGFPCTQKGNLLRHIKL [46L_47L_49N_50Q_52G_53F_54P_55C_67L_, Q9UKT9], the “log2 fold change of degron read counts” value was -1.89 under setting [1], -1.87 under setting [2], -1.69 under setting [3] and -1.84 (compound: thalidomide).

On to FHCEVCGAMFTQKGNLLRHIKL [46F_47H_49E_50V_52G_53A_54M_55F_67L_, Q9UKT9], for which the “log2 fold change of degron read counts” value under setting [1] was found to be 1.44, the “log2 fold change of degron read counts” value under setting [2] turned out to be 1.27, the “log2 fold change of degron read counts” value under setting [3] amounted to 0.505 and the “log2 fold change of degron read counts” value (compound: thalidomide) is -0.808.

In the case of FYCEVCGAMFTQKGNLLRHIKL [46F_47Y_49E_50V_52G_53A_54M_55F_67L_, Q9UKT9], the “log2 fold change of degron read counts” value is, setting by setting: under setting [1], 3.32; under setting [2], 3.43; under setting [3], 2.43; (compound: thalidomide) 0.383.

Consider FFCEVCGAMFTQKGNLLRHIKL [46F_47F_49E_50V_52G_53A_54M_55F_67L_, Q9UKT9], for which the “log2 fold change of degron read counts” value was 3.14 under setting [1], 3.15 under setting [2], 2 under setting [3] and 0.314 (compound: thalidomide).

On to FSCEVCGAMFTQKGNLLRHIKL [46F_47S_49E_50V_52G_53A_54M_55F_67L_, Q9UKT9], for which the “log2 fold change of degron read counts” value came out at 2.43 under setting [1], 1.36 under setting [2], 1.15 under setting [3] and 0.408 (compound: thalidomide).

FQCEVCGAMFTQKGNLLRHIKL [46F_47Q_49E_50V_52G_53A_54M_55F_67L_, Q9UKT9]: the “log2 fold change of degron read counts” value is, setting by setting: under setting [1], -0.365; under setting [2], 2.11; under setting [3], 2.44; (compound: thalidomide) 3.52.

As to FKCEVCGAMFTQKGNLLRHIKL [46F_47K_49E_50V_52G_53A_54M_55F_67L_, Q9UKT9], the “log2 fold change of degron read counts” value under setting [1] is -1.98, the “log2 fold change of degron read counts” value under setting [2] is -3.85, the “log2 fold change of degron read counts” value under setting [3] is -3.74 and the “log2 fold change of degron read counts” value (compound: thalidomide) is -1.96.

With FVCEVCGAMFTQKGNLLRHIKL [46F_47V_49E_50V_52G_53A_54M_55F_67L_, Q9UKT9], the “log2 fold change of degron read counts” value is, setting by setting: under setting [1], -0.335; under setting [2], 1.3; under setting [3], 1.8; (compound: thalidomide) 2.05.

With FGCEVCGAMFTQKGNLLRHIKL [46F_47G_49E_50V_52G_53A_54M_55F_67L_, Q9UKT9], the “log2 fold change of degron read counts” value is 3.32 under setting [1], 2.09 under setting [2], 1.16 under setting [3] and -0.148 (compound: thalidomide).

For the sequence FNCEVCGAMFTQKGNLLRHIKL [46F_47N_49E_50V_52G_53A_54M_55F_67L_, Q9UKT9], the “log2 fold change of degron read counts” value runs as follows: under setting [1], 0.96; under setting [2], -0.745; under setting [3], -0.544; (compound: thalidomide) -0.743.

In the case of FACEVCGAMFTQKGNLLRHIKL [46F_47A_49E_50V_52G_53A_54M_55F_67L_, Q9UKT9], the “log2 fold change of degron read counts” value under setting [1] was determined as 3.25, the “log2 fold change of degron read counts” value under setting [2] amounted to 1.34, the “log2 fold change of degron read counts” value under setting [3] came to 0.261 and the “log2 fold change of degron read counts” value (compound: thalidomide) was -0.323.

As for FDCEVCGAMFTQKGNLLRHIKL [46F_47D_49E_50V_52G_53A_54M_55F_67L_, Q9UKT9], the “log2 fold change of degron read counts” value is -0.122 under setting [1], -0.858 under setting [2], 0.0809 under setting [3] and 0.0891 (compound: thalidomide).

As to FECEVCGAMFTQKGNLLRHIKL [46F_47E_49E_50V_52G_53A_54M_55F_67L_, Q9UKT9], the “log2 fold change of degron read counts” value was -1.4 under setting [1], -1.93 under setting [2], 0.328 under setting [3] and 1.08 (compound: thalidomide).

With LDCEICGFLCTQKGNLLRHIKL [46L_47D_49E_50I_52G_53F_54L_55C_67L_, Q9UKT9], the “log2 fold change of degron read counts” value was -0.807 under setting [1], -1.38 under setting [2], -0.989 under setting [3] and -0.479 (compound: thalidomide).

On to FACPQCGAFFTQKGNLLRHIKL [46F_47A_49P_50Q_52G_53A_54F_55F_67L_, Q9UKT9], for which the “log2 fold change of degron read counts” value is -0.715 under setting [1], -2.49 under setting [2], -1.05 under setting [3] and -1.87 (compound: thalidomide).

Take FWCNQCGAEFTQKGNLLRHIKL [46F_47W_49N_50Q_52G_53A_54E_55F_67L_, Q9UKT9]: the “log2 fold change of degron read counts” value by setting is: under setting [1], -1.48; under setting [2], -2.56; under setting [3], -2.24; (compound: thalidomide) -2.85.

Take FGCEICGRGFTQKGNLLRHIKL [46F_47G_49E_50I_52G_53R_54G_55F_67L_, Q9UKT9]: the “log2 fold change of degron read counts” value was -1.02 under setting [1], -2.46 under setting [2], -2.04 under setting [3] and -2.19 (compound: thalidomide).

On to LGCEICGFCCTQKGNLLRHIKL [46L_47G_49E_50I_52G_53F_54C_55C_67L_, Q9UKT9], for which the “log2 fold change of degron read counts” value is -0.15 under setting [1], -0.36 under setting [2], -0.974 under setting [3] and -0.994 (compound: thalidomide).

Take FKCEVCGAHFTQKGNLLRHIKL [46F_47K_49E_50V_52G_53A_54H_55F_67L_, Q9UKT9]: the “log2 fold change of degron read counts” value is -2.01 under setting [1], -3.17 under setting [2], -2.55 under setting [3] and -1.68 (compound: thalidomide).

With LNCPICGFNCTQKGNLLRHIKL [46L_47N_49P_50I_52G_53F_54N_55C_67L_, Q9UKT9], the “log2 fold change of degron read counts” value was 0.0324 under setting [1], -0.534 under setting [2], -0.051 under setting [3] and 0.589 (compound: thalidomide).

Regarding FWCEVCGAMFTQKGNLLRHIKL [46F_47W_49E_50V_52G_53A_54M_55F_67L_, Q9UKT9], the “log2 fold change of degron read counts” value came to 3.14 under setting [1], 3.46 under setting [2], 2.23 under setting [3] and 0.316 (compound: thalidomide).

Regarding FTCEVCGAMFTQKGNLLRHIKL [46F_47T_49E_50V_52G_53A_54M_55F_67L_, Q9UKT9], the “log2 fold change of degron read counts” value was -0.151 under setting [1], 0.976 under setting [2], 1.67 under setting [3] and 1.62 (compound: thalidomide).

As to FCCEVCGAMFTQKGNLLRHIKL [46F_47C_49E_50V_52G_53A_54M_55F_67L_, Q9UKT9], the “log2 fold change of degron read counts” value runs as follows: under setting [1], 1.54; under setting [2], 1.34; under setting [3], 1.7; (compound: thalidomide) 0.852.

Consider FQCNICGANFTQKGNLLRHIKL [46F_47Q_49N_50I_52G_53A_54N_55F_67L_, Q9UKT9], for which the “log2 fold change of degron read counts” value is -0.813 under setting [1], 0.399 under setting [2], 1.05 under setting [3] and 3.08 (compound: thalidomide).

For FYCNQCGRCFTQKGNLLRHIKL [46F_47Y_49N_50Q_52G_53R_54C_55F_67L_, Q9UKT9], the “log2 fold change of degron read counts” value under setting [1] was -1.93, the “log2 fold change of degron read counts” value under setting [2] was -2.09, the “log2 fold change of degron read counts” value under setting [3] was -1.97 and the “log2 fold change of degron read counts” value (compound: thalidomide) was -2.28.

As for LTCNQCGFKCTQKGNLLRHIKL [46L_47T_49N_50Q_52G_53F_54K_55C_67L_, Q9UKT9], the “log2 fold change of degron read counts” value was -2.23 under setting [1], -1.85 under setting [2], -2.34 under setting [3] and -1.79 (compound: thalidomide).

With FVCPICGAIFTQKGNLLRHIKL [46F_47V_49P_50I_52G_53A_54I_55F_67L_, Q9UKT9], the “log2 fold change of degron read counts” value under setting [1] is -0.598, the “log2 fold change of degron read counts” value under setting [2] was 0.358, the “log2 fold change of degron read counts” value under setting [3] is 1.51 and the “log2 fold change of degron read counts” value (compound: thalidomide) amounted to 1.69.

In the case of FGCPICGAIFTQKGNLLRHIKL [46F_47G_49P_50I_52G_53A_54I_55F_67L_, Q9UKT9], the “log2 fold change of degron read counts” value runs as follows: under setting [1], 3.81; under setting [2], 2.51; under setting [3], 2.55; (compound: thalidomide) 0.986.

FYCPICGAIFTQKGNLLRHIKL [46F_47Y_49P_50I_52G_53A_54I_55F_67L_, Q9UKT9]: the “log2 fold change of degron read counts” value turned out to be 2.75 under setting [1], 2.82 under setting [2], 1.86 under setting [3] and 0.386 (compound: thalidomide).

As for FSCPICGAIFTQKGNLLRHIKL [46F_47S_49P_50I_52G_53A_54I_55F_67L_, Q9UKT9], the “log2 fold change of degron read counts” value came to 1.58 under setting [1], 1.34 under setting [2], 2.26 under setting [3] and 0.935 (compound: thalidomide).

FTCPICGRIFTQKGNLLRHIKL [46F_47T_49P_50I_52G_53R_54I_55F_67L_, Q9UKT9]: the “log2 fold change of degron read counts” value is -1.75 under setting [1], -0.494 under setting [2], 0.959 under setting [3] and 1.17 (compound: thalidomide).

On to FKCPICGAIFTQKGNLLRHIKL [46F_47K_49P_50I_52G_53A_54I_55F_67L_, Q9UKT9], for which the “log2 fold change of degron read counts” value runs as follows: under setting [1], -2.31; under setting [2], -3.23; under setting [3], -3.09; (compound: thalidomide) -1.63.

As for FSCPICGRIFTQKGNLLRHIKL [46F_47S_49P_50I_52G_53R_54I_55F_67L_, Q9UKT9], the “log2 fold change of degron read counts” value is, setting by setting: under setting [1], -0.412; under setting [2], -0.447; under setting [3], 1.06; (compound: thalidomide) 0.174.

On to FGCPICGRIFTQKGNLLRHIKL [46F_47G_49P_50I_52G_53R_54I_55F_67L_, Q9UKT9], for which the “log2 fold change of degron read counts” value is, setting by setting: under setting [1], 3.47; under setting [2], 1.77; under setting [3], 0.585; (compound: thalidomide) -0.161.

As for FQCPICGAIFTQKGNLLRHIKL [46F_47Q_49P_50I_52G_53A_54I_55F_67L_, Q9UKT9], the “log2 fold change of degron read counts” value runs as follows: under setting [1], -0.241; under setting [2], 3.26; under setting [3], 2.84; (compound: thalidomide) 3.79.
